The record followed here is PubChem BioAssay (EPA / NIEHS).

Inconclusive results are not listed. A structure can be active in one record and inactive in another. Calls of active or inactive are those of the source. The calls were made as follows: active = hit-call score of the fitted dose curve at least 0.9, where 1 is the maximum; inconclusive = response in the unintended direction; inactive = score below 0.9.

Tested on in one experiment: not listed separately
In words: ACEA_ER_AUC_viability: ACEA Biosciences xCELLigence Real-Time Cell Analysis on Estrogen Receptor Agonism for Viability (AID 2283782).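 Also: hit means loss of impedance signal meaning reduced cell growth or viability.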 A digest of the protocol: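 Read-out: real-time electrical impedance (RT-CES) area under curve, loss of signal taken as reduced viability, normalized to DMSO baseline. T-47D cells, charcoal-stripped serum medium, compounds up to 100 uM final, continuous exposure, 80 h.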
Regarding `COC(=O)CCC(F)(F)C(F)(F)C(F)(F)C(F)(F)F`, the compound was called inactive. Usually AC50 stands for the midpoint of the concentration-response curve, whichever way the signal moves. As to `CC(C)c1ccccc1N`, the AC50 is 50 µM (active). For the compound `CCCCCCOC(=O)c1ccccc1O`, the compound was called inactive. Consider `FC(F)(F)C(F)(F)C(F)(F)C(F)(F)C(F)(F)C(F)(F)CC1CO1` (stereo not given), for which the outcome was inactive. Take `O=S(=O)(OCC(F)F)C(F)(F)F`: the result was inactive. On to `O=C(O)C(F)(OC(F)(F)C(F)(OC(F)(F)C(F)(F)C(F)(F)F)C(F)(F)F)C(F)(F)F` (stereo not given), for which the compound was classed as inactive. As to `C(=C(c1ccccc1)c1ccccc1)c1ccccc1`, the AC50 was 87.1 µM (active). For `FC(F)(F)C(F)(F)C(F)(F)C(F)(F)C(F)(F)C(F)(F)C(F)(F)Br`, the call was inactive. For `Nc1ccc(Oc2cccc(Oc3ccc(N)cc3)c2)cc1`, the AC50 is 64.2 µM (active). Regarding `O=C(Cl)C(F)(F)C(F)(F)C(F)(F)C(F)(F)C(F)(F)C(F)(F)C(F)(F)C(F)(F)F`, the AC50 was 127 µM (active). Regarding `C=CC(=O)OCC(F)(F)C(F)(F)C(F)(F)C(F)(F)C(F)(F)C(F)(F)C(F)(F)F`, the compound was called inactive.

As for `Nc1ccc(S(=O)(=O)Nc2nccs2)cc1`, the AC50 is 26 µM (active) and the compound was classed as inactive. On to `CCCCCCCOC(=O)c1ccccc1C(=O)OCCCCCCC`, for which the compound was called inactive.

The next experiment addresses AR (gene 367) (UniProt P10275). The experiment can be described thus: ACEA_AR_agonist_80hr: ACEA Biosciences xCELLigence Real-Time Cell Analysis on Androgen Receptor Agonism for Proliferation (AID 2283783).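 Also: hits increase impedance growth signal above DMSO baseline.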 Put shortly:
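Impedance (RT-CES) growth signal at 80 h post-dose; 22Rv1 cells, 8-pt 1:4 series, top 100 uM final, DMSO ≤0.5%; duplicate plates; gain-of-signal fit relative to DMSO baseline.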
In the case of `CN(C)Cc1ccccc1O`, the compound was classed as inactive. `CNC(=S)NC`: the compound was called inactive.

For `CCCCCCC(C)OC(=O)CCCCC(=O)OC(C)CCCCCC` (stereo not given), the call was inactive.

The target in another experiment is AR (gene 367) (UniProt P10275). The experiment can be described thus: ACEA_AR_antagonist_80hr: ACEA Biosciences xCELLigence Real-Time Cell Analysis on Androgen Receptor Antagonism for Proliferation (AID 2283787).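 Also: 22Rv1 human prostate cancer cells with growth followed by electrical impedance; hits lower the impedance growth signal relative to DMSO.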 A digest of the protocol: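 Measures real-time proliferation of 22Rv1 prostate cancer cells by electrode impedance at 80 hours after dosing. Test articles ran at eight concentrations (1:4 steps, top 100 uM final) in biological duplicate.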
AR (gene 367), sequence (P10275 whole entry, looked up): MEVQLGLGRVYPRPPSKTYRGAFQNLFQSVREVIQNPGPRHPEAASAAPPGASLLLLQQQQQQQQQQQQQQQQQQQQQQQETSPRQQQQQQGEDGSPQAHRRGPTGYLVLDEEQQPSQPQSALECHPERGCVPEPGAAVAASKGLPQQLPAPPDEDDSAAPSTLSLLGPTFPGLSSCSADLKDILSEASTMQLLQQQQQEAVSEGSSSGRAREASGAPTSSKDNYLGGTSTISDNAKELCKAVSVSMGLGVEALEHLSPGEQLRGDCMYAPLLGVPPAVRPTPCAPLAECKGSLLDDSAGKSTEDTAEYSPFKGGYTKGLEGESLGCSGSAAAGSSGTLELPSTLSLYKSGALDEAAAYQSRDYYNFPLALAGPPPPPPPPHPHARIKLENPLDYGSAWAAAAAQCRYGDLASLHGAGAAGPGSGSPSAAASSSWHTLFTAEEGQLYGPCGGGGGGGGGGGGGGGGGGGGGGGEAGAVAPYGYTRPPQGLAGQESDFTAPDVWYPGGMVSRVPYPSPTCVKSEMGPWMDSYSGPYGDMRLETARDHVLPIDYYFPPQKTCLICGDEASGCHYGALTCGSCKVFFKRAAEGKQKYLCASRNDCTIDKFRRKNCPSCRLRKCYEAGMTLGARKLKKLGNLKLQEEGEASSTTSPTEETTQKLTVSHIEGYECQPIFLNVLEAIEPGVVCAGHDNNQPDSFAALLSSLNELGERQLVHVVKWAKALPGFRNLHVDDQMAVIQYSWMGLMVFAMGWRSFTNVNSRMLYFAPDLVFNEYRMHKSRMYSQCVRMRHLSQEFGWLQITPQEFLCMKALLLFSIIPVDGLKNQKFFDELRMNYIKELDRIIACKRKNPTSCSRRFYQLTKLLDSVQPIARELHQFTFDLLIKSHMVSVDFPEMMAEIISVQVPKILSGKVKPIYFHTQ
On to `CN(C)Cc1ccccc1O`, for which the result was inactive. `CCCCCCOC(=O)c1ccccc1O`: the outcome was inactive.

Consider `CNC(=S)NC`, for which the result was inactive. The same measure, in the same setting: as for `CCCCCCC(C)OC(=O)CCCCC(=O)OC(C)CCCCCC` (stereo not given), the entry is “inactive”.

Tested on in the next experiment: not listed separately
The experiment can be described thus: ATG_M_06_XSP2: Attagene TRANS-FACTORIAL Multi-Species (XSP2) HepG2 Assay for M06 Transcription Factor (Internal Marker) (AID 2283811).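 Also: internal background marker reporter mRNA measured by RT-PCR and capillary electrophoresis; hits are increases in signal above the DMSO baseline.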 Put shortly:
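Readout: fluorescent reporter-mRNA peaks by capillary electrophoresis after RT-PCR and HpaI digest, scored upward relative to DMSO. Transfected HepG2, 24 h chemical exposure, with 3 nM 6-alpha-fluorotestosterone and 1.5 nM norgestrel added.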
With `c1ccc(B(c2ccccc2)c2ccccc2)cc1`, the outcome was inactive. Still for that read-out and setting: for `O=C(OCCOCCOCCOC(=O)c1ccccc1)c1ccccc1` the value was “inactive”; for `C#C[C@]1(O)CC[C@H]2[C@@H]3CCc4cc(OC)ccc4[C@H]3CC[C@@]21C`, “inactive”; for `C(=C(c1ccccc1)c1ccccc1)c1ccccc1`, “inactive”.
